Over roughly 33,000 sequences, “E-score (-0.5 to 0.5)” has its median near -0.035; the highest 2% begin near 0.34. This excerpt belongs to a sample that is enriched for the highest values.
Target: T1, Mot3 (UniProt P54785)
T1 sequence: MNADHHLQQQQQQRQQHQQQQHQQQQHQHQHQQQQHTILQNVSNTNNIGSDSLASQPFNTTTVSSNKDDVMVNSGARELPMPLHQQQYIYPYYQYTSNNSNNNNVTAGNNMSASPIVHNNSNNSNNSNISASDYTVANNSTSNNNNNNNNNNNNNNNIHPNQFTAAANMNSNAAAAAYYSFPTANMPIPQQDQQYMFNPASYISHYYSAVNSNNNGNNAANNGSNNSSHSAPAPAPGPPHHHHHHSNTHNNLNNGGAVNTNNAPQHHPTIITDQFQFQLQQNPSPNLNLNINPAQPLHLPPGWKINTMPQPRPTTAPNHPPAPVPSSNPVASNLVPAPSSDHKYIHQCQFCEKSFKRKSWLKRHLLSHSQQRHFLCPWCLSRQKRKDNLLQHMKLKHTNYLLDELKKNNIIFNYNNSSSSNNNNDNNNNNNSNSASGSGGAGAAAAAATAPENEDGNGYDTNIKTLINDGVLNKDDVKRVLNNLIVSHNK
Test: PBM E-score (8-mer binding enrichment) (E-score (-0.5 to 0.5)); higher = stronger / more preferred TF binding
Settings: protein concentration: 200 nM; construct: GST-full length
Protocol: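 Universal 'all 10-mer' protein binding microarrays (Agilent AMADID 015681) probed with GST-tagged S. cerevisiae TFs (full-length or DBD) made by in vitro transcription/translation (PURExpress), about 100-200 nM. Bound TF was detected with fluorescent anti-GST. Each ungapped 8-mer (which stands for itself and its reverse complement) is scored by the PBM enrichment score (E-score), a modified Wilcoxon-Mann-Whitney statistic from -0.5 to +0.5, computed with the Universal PBM Analysis Suite. Scale: above 0.35 generally sequence-specific binding.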

Sequence	PBM E-score
TCGGCTAA	-0.0724
GCCGTGTA	0.349
CTCAAGCC	-0.236
TCGCCCCA	-0.213
AGAAGGTC	-0.0584
ACAAGGAA	0.263
ATACCTAC	0.156
CGTAGCGA	-0.285
CCCTAGTC	-0.163
CTGCAATC	-0.0301
CGGGGCTA	-0.291
GACACATC	-0.0862
TGCCTCAA	0.365
AACATGAT	0.349
AAGGCGCG	0.252
AGGAAACT	0.421
GCATGTTA	0.385
GGGAAATA	0.0874
CGTATGCA	-0.0506
GGCACCGA	0.356
ATGCCTGG	0.127
GCGGCAAC	-0.0624
AATTTCCG	-0.0949
ATTCCAGC	-0.168
ATTATGTA	0.339

Sequence	PBM E-score
AGTGTGCG	-0.149
ACGTACAT	0.286
CAGAGCCG	-0.157
CAAGAGGA	0.038
GGCCCTAC	-0.281
CGCACCGA	-0.27
ACTTGATA	0.0522
ATGTGTAA	0.352
AACATTGT	0.257
GTGCGATA	-0.123
ACATGTAA	0.437
ATCCTAAA	-0.0533
AAAAGGAC	0.171
GATTTCGC	0.167
ACATTACG	0.271
AAATCGCC	-0.255
ACTGTAAT	0.169
CTAGGAAG	-0.108
ACAGACTG	-0.0643
CATCTTAA	0.0785
ACAAAGCA	0.168
GCTGTGAA	0.0424
CGATTAAG	0.108
ACTACATG	0.362
CCCAGGAC	-0.288

Sequence	PBM E-score
ATAAAGGC	0.186
GCTTACAC	0.178
TCATTACA	0.359
AGAAGGAG	-0.107
AGGAAATA	0.368
CCTCGAGG	-0.336
CCTGAACC	0.206
CACTACGG	-0.1
GTAAGGGA	0.145
TGCCTCCA	0.404
GCCAGGCA	0.436
AAAGTGTG	0.0664
GAGGAACA	0.176
ACTGTTGG	-0.221
ACGTGTTC	0.221
AGCCCGAT	-0.195
CGGCACTC	-0.251
AATTACAA	0.362
ATGTATAA	0.256
CTACACAC	0.333
GACATGAC	0.175
TACCTGCA	0.403
CTGAATGA	0.00529
CTCGTCTA	-0.168
AGATACCT	-0.096

Sequence	PBM E-score
TCGATAGA	-0.0212
CCGAACAC	-0.0162
AAATACAG	0.212
TAACACAA	0.332
CCATGTAA	0.411
AAGTTAAA	0.219
CGGAAAGC	-0.151
ACCTGATA	0.203
AAACAGGC	0.301
ATATGTGA	0.197
ATGTAAAT	0.42
ATGCTCAG	0.15
GATGTATA	0.195
ATCAACGC	0.194
GCGCGTAA	0.34
CTCACACA	-0.0904
AAAGGAAT	-0.0306
GCACAACA	0.35
GACTAAAC	0.0174
ACTACACT	0.181
ATAACATC	0.21
CGAAGGAC	-0.03
CAGGTACG	0.409
AGGAAAAA	0.352
AGAAGGCT	-0.0686

Sequence	PBM E-score
CCATACTC	-0.245
GCCTTTAA	0.322
ATCAGATC	-0.196
ATAGGGAT	0.0533
AATCAGGT	0.153
AGGCATGG	0.229
CCAAGGCC	-0.14
AGCCTTAA	0.158
TAAAGGCA	0.481
GACATGAA	0.274
GGCAGGAC	-0.14
GTCTTAAA	-0.131
AGCGTGTA	0.406
GGAAGGAC	-0.122
TTGTAAAA	0.321
ACGGTACG	-0.0434
AGGTTGAG	0.0336
GGCCTCAA	0.00845
GAAGGATA	-0.0542
AACCATTA	0.117
ACACCTGG	0.104
GGGGCACC	-0.152
ATGCGTGG	-0.214
GGGCAATA	-0.132
TCTACCCA	-0.077

Sequence	PBM E-score
GCAGGTAC	0.452
CAGGTACA	0.406
AAGGTACG	0.436
CGCATGGA	-0.0319
GAGCGCTC	-0.331
ACAGTCAT	-0.0548
AGGTACAA	0.363
CCAGGCAG	-0.119
AAGGTACA	0.394
TCTACTAA	0.0381
ATTCCTGA	0.136
AAGGTACC	0.419
GACCTACA	0.045
GAGGTACC	-0.0594
AATAGGCA	0.479
AGGAGTGC	-0.146
CACAGGCA	0.482
CAGTTGTA	0.00216
CCATGATC	-0.251
CATAGGCG	0.0696
CGTAGCCA	-0.208
AAGTAAAG	0.131
AATACAAG	0.313
AAGGTACT	0.364
TACACGCA	0.346

Sequence	PBM E-score
GTATGGAA	-0.156
GATTGAAC	0.142
AGGGTCTA	-0.153
GTTACGTA	0.177
ATCGGCGG	-0.342
CCACGGTA	-0.191
AATTGCCT	0.472
CGGAAATA	-0.206
GAAAAGGC	0.228
AGGCAAAT	0.479
ATACACAG	0.332
GCCTACAC	0.344
CAATGTAA	0.34
CCTACTTC	-0.0137
TCAGGCGA	-0.0408
AGGAACTA	0.38
ACAAGTGC	0.201
AGTGTAAG	0.00213
CAATGTAG	0.234
TAGTAATA	0.182
TAACGCAA	0.2
ACCTGCGA	0.0659
ATTTACGC	0.239
GATAGGGA	-0.155
GCAAGGCC	-0.0626

Sequence	PBM E-score
AACACGAA	0.33
AAACATGA	0.327
ACAAGGCC	0.0968
AGTAGGAC	-0.258
TAATTAGA	0.0891
ACCATTTC	-0.123
ACTGGGCG	-0.198
CTAAGGCA	0.452
AGCGTGTC	0.205
ATTGCCTA	0.482
ATGGGAGC	-0.193
ACTACACA	0.331
CCGTGTAG	0.367
TGCAGGAA	0.443
CCAGGTAC	0.238
TACACCGA	0.0164
ATCTGCCC	-0.0711
CGGCAACC	-0.0847
AAAGATGG	-0.0558
CGTGTTTA	0.346
GGTGGTGA	-0.179
ATAGCGAT	-0.11
TACCTTCA	0.376
CCCCACGG	-0.224
CGGAAACC	-0.352

Sequence	PBM E-score
CCCCTTGC	-0.152
CTAAAGGC	0.35
CGAAAAAG	0.142
GAGGCAAC	0.435
CTATACAC	0.254
GGCACGCA	0.348
ACTATCCA	-0.204
CTTAGGTA	0.139
CTTCCACA	-0.14
TGATTACA	0.311
AGTACCAG	-0.106
AACTACCG	-0.0555
GGTACTCA	0.0108
CAGGCAAA	0.481
ACGCTTTG	-0.111
ATGACACG	0.384
CTCAAGCA	-0.101
GCCGTGAA	-0.128
CTACCTGA	0.0134
GTTGCTTA	0.0798
AATGTCAA	0.0969
CAGGCATG	0.358
AACGTATG	0.0662
ATCGCCAG	-0.289
CGCACGAC	-0.0534

Sequence	PBM E-score
CTTAAGGC	0.314
GCTTACAA	0.197
CACTGTGA	-0.103
AACTTTCC	0.0113
CCTCTTAC	-0.0603
CGTACATA	0.305
ATAGACCC	0.178
CTACAGAC	0.0592
CCTGCAGG	0.413
ACAAAGCC	0.0921
CAACTGAA	0.0709
ACATGTCA	0.319
ATCACATG	0.195
ACCAACCG	-0.16
AGAGCCTC	-0.422
CGAGCGCC	-0.0813
ATGGCATC	-0.162
CTGCAGCA	-0.0262
GTACCTGA	0.402
ACCGGTGA	-0.16
GGGCACCC	-0.0287
AGCATGTC	0.218
AGTTAGGA	0.108
AAGCACAG	0.0561
ACAGGTAA	0.39

Sequence	PBM E-score
AGAGGCAA	0.409
GGCAGGCC	-0.165
TACGCAAA	0.206
GGGCTAAA	-0.189
AGAAAAAT	0.133
CTGTTTAC	0.28
CCATCAGG	-0.179
GCCTTGTA	0.354
ATCAGCCC	-0.272
GACAGGGA	-0.089
AGCAGTCA	0.0249
ACGTGTAT	0.356
CTGTAAAG	0.24
CATCGAAG	-0.163
ATAAGGCC	-0.142
AAGGAAGA	-0.0092
GAGCGCAC	-0.307
ATTACATA	0.406
ACGTACGG	-0.163
CCTTCAAC	0.247
GAGGCAGC	-0.0844
ATGTAGGA	0.158
ATATGCGC	0.0367
CCATGTAC	0.327
AGGCAATA	0.472

Sequence	PBM E-score
TGAGGCAA	0.389
AGCGTGCA	0.092
CAGAAACA	0.0657
AATACATG	0.413
TAAGGCTA	0.129
ACCCGTCA	-0.239
AAGGTAAT	0.34
CTTACAAA	0.15
AGCATGTG	0.179
GACACGCA	0.246
CACACAAA	0.151
TTACACAA	0.42
AGGCCTCA	-0.247
CAGGTTCG	-0.00261
CAGGTCAG	-0.242
CCGTGTCC	0.0332
GGCATGTA	0.376
CTTACGCA	0.301
CACATGTA	0.344
ATCGTGTC	0.247
ATAACATA	0.344
ATTAGGCC	-0.111
CACGTAAA	0.339
ATCTCTTG	-0.0945
TACAGGCA	0.484

Sequence	PBM E-score
GTAAGGAC	-0.194
ACATGAAC	0.256
AAGTACAT	0.265
CTCTACCA	-0.192
GCGCTCCA	-0.136
CGGTACAC	0.00913
ACGTTAAA	0.3
CCTGTGCC	0.361
CGTGTATC	0.262
CAATTACA	0.378
AGGAGTAC	0.171
AACAGGAT	0.0971
CTCCGTTC	-0.0461
TCTGGTAA	-0.0343
ATTTAACA	0.354
TACTTTGA	0.0853
AGCAAGGA	-0.0799
GCTGGACC	-0.332
GCATGATA	0.0933
CGTTGAGA	-0.183
AATAGGTA	0.38
AAAGGAAG	0.059
CGCACTCC	-0.223
CACGTGGC	-0.0488
GCTGTGAC	-0.128

Sequence	PBM E-score
GAAATTTA	0.165
ATGCCTTG	0.267
ACGTGTTG	0.338
TAACATGA	0.363
GGGTAAGA	-0.146
AGCTGATC	-0.17
AGCCATAC	-0.163
TGAGGGCA	-0.0148
GCCTCCGA	0.0149
CACTTTGG	-0.0925
GACCTAAA	-0.086
CCTTAAGA	0.0196
CACACGAC	0.0741
CGGCATCC	-0.0227
AGTGCCAG	-0.0756
GTTACAAA	0.223
GCAATGGA	-0.00402
CCTTTGAC	0.125
CTAGGAAC	0.372

— the supplement of paper PMC3334620
